In PubChem BioAssay (EPA / NIEHS) one finds AC50 data, which are given here for 17 compounds.

Calls of active or inactive are those of the source. How the source made its calls: active means hit-call score of the fitted dose curve at least 0.9, where 1 is the maximum; inactive means score below 0.9.

This experiment has as its system TTR (gene 7276). Description: CCTE_GLTED_hTTR_0.125uM: CCTE's human Transthyretin (hTTR) Inhibition Assay, with 0.125uM TTR, Great Lakes Toxicology and Ecology Division (GLTED) Lab (AID 2284431).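 Further: hits lower the fluorescence signal relative to DMSO baseline.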 In a few lines:
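Cell-free displacement of ANSA probe from 0.125uM TTR after 2 h incubation with chemical. Fluorescence read at 380 nm excitation/475 nm emission; loss of signal relative to DMSO indicates T4-site displacement.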
On to `Nc1ccc2cc(S(=O)(=O)O)cc(O)c2c1N=Nc1ccccc1C(F)(F)F`, for which the concentration at half-maximal activity (AC50) is 39.7 nM (active).

Take `Oc1ccc2cc(SSc3ccc4cc(O)ccc4c3)ccc2c1`: the AC50 was 113 nM (active). The result for `CCCCC(CC)COC(=O)c1ccc(O)cc1` (configuration not stated) reads 434 nM (active). `CCCCCCCCc1ccc(S(=O)(=O)O)cc1`: the concentration at half-maximal activity (AC50) is 2970 nM (active). For `OCc1cccc(Oc2ccccc2)c1` the value was 12200 nM (active); for `COc1ccc(N=Nc2cc(C)c(N=Nc3ccc(S(=O)(=O)O)cc3)cc2OC)cc1`, 385 nM (active); for `CC(C)c1ccccc1O`, 32400 nM (active). Take `N[C@@H](Cc1cc(I)c(Oc2cc(I)c(O)c(I)c2)c(I)c1)C(=O)O`: the concentration at half-maximal activity (AC50) was 82.2 nM (active). On to `Nc1ccccc1[N+](=O)[O-]`, for which the concentration at half-maximal activity (AC50) is 20300 nM (active).

On to `Cc1cc(S(=O)(=O)O)ccc1N=Nc1c(O)ccc2ccccc12`, for which the AC50 is 79 nM (active). With `O=[N+]([O-])c1ccc(O)cc1C(F)(F)F`, the half-maximal activity concentration (AC50) was 111 nM (active). The result for `Cc1ccc(S(=O)(=O)Oc2ccc(N=Nc3ccc(-c4ccc(N=Nc5c(O)ccc6cc(S(=O)(=O)O)cc(S(=O)(=O)O)c56)c(C)c4)cc3C)cc2)cc1` reads 912 nM (active); that for `CC(C)CCCCCCCCCCCCCCC(=O)O`, 891 nM (active); that for `O=C(Nc1ccc2c(O)c(N=Nc3ccc(N=Nc4ccc(S(=O)(=O)O)cc4)cc3)c(S(=O)(=O)O)cc2c1)c1ccccc1`, 9920 nM (active).

On to `C=C[Si]1(C)O[Si](C)(C=C)O[Si](C)(C=C)O[Si](C)(C=C)O1` (configuration not stated), for which the concentration at half-maximal activity (AC50) is 50000 nM (active). The result for `BrCc1cccc(Oc2ccccc2)c1` reads 4220 nM (active); that for `CCCCCCC(CO)CCCC` (configuration not stated), 46700 nM (active).

What is called AC50 is the concentration giving half of the maximal activity seen.
